Out of some 83,000 compounds screened, fewer than 10 were called active. The rule behind the calls is not given here. A selection follows. Entries with a potency or affinity are not part of this list.
Each compound was assayed against Heat shock cognate 71 kDa protein (Homo sapiens) (UniProt P11142) (assay: Hsc70 inhibitors, probe displacement, primary screen, biochemical, fluorescence polarization (AID 568)). Conditions: mP, at 20 µM, stronger effect = higher value.
Sequence of Heat shock cognate 71 kDa protein (Homo sapiens) (P11142 whole entry, looked up): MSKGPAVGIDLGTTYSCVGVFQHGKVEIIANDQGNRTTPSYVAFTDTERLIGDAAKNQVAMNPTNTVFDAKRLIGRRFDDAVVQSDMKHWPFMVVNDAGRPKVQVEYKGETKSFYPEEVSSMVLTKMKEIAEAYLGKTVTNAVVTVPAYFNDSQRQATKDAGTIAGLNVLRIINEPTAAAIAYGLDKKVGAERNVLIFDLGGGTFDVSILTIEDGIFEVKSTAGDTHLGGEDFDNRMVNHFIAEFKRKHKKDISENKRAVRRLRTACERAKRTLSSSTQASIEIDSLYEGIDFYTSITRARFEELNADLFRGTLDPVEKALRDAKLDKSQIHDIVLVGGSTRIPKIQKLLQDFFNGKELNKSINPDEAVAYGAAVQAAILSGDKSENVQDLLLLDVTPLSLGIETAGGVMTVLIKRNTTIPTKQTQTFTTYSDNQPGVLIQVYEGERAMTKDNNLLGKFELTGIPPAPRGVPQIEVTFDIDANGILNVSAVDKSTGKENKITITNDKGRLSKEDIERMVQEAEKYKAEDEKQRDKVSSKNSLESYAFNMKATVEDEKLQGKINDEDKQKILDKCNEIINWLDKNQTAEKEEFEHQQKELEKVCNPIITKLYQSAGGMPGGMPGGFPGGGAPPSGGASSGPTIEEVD
Sequence of Heat shock cognate 71 kDa protein (Homo sapiens) (P11142 whole entry, looked up): as above

displacement, inactive:
CN1C(=S)SC(/[N+]([O-])=C\c2ccco2)C1(C)C (configuration not stated) -8.3%
CCOC(=O)c1sc(NC(=O)C2CCCO2)c(C(=O)OC)c1C (configuration not stated) 2.1%
Cc1ccc(-c2cc3nc(C)cc(NCc4ccco4)n3n2)cc1 -12.6%
CCOC(=O)N1CCC(N2C(=O)c3ccccc3C2Nc2ccc(Cl)cn2)CC1 (configuration not stated) 0%
CCC(=O)N1CCc2cc(Br)cc(S(=O)(=O)NCC3CCCO3)c21 (configuration not stated) 5.2%
COc1ccc(-c2nnc3sc(CCN4C(=O)c5ccccc5C4=O)nn23)cc1 -0.6%
O=C(N1CCN(c2ccccc2)CC1)C(F)(F)C(F)(F)F 8.8%
CCOC(=O)CCSCC(=O)Nc1cc(C)on1 4.3%
Cc1ccc(NCc2nnc(SCC(=O)OC3CCCCC3)o2)c(C)c1 -6.7%
CCN1CCN(C(=O)c2sc3nc(C)nc(N4CCC(C)CC4)c3c2C)CC1 -3.6%
CN(c1ccccc1)C(c1ccc(F)cc1)c1nnnn1C1CCCC1 (configuration not stated) -4.6%
CCOC(=O)c1ccc(COC(=O)CNC(=O)CNC(=O)c2ccc(OC)cc2)o1 -3.7%
CC(C)C(c1nnnn1Cc1ccc(F)cc1)N1CCSCC1 (configuration not stated) -2.2%
COc1ccc(CCN2CNc3c(c(=O)n(C)c(=O)n3C)C2)cc1 0.1%
O=C(CSc1nnc(-c2ccncc2)n1CC1CCCO1)NCc1ccccc1 (configuration not stated) -0.2%
O=C(Nc1ccc(N2CCOCC2)cc1)c1cccc(S(=O)(=O)N2CCC(Cc3ccccc3)CC2)c1 -1.4%
Cc1ccc(OCC(=O)Nc2cc(-c3nn4c(C)nnc4s3)ccc2C)cc1 4.5%
Clc1ccc(/C=N/c2c(-c3ccco3)nc3ccccn23)cc1 3.7%
CC(NC(=O)c1ccc(CS(=O)(=O)c2cccc(C(F)(F)F)c2)o1)c1ccc2c(c1)OCCO2 (configuration not stated) -1.8%
COc1ccc(C(=O)Oc2cccnc2)cc1 -4.3%
Cc1ccc(C)c2c1[nH]c1ccccc12 1.5%
CC(C)Cc1cc(C(=O)N2N=C(C(F)F)CC2(O)C(F)F)c2ccccc2n1 (configuration not stated) 1.5%
COc1cc2cc(C(c3nnnn3C3CCCC3)N3CCCCCC3)c(=O)[nH]c2cc1OC (configuration not stated) -5%
COCCN1C(=O)c2ccccc2C(C(=O)NCCN(C)C)C1c1ccc(F)cc1 (configuration not stated) -4.9%
CCCCn1c(=O)n(CC(=O)Nc2ccc(C)c(Cl)c2)c(=O)c2c1ncn2Cc1ccco1 -21.2%
CCOc1ccc(CC(C(=O)NN)C(=O)NN)cc1CN(C)C 2.3%
COc1ccc(Br)cc1CNC(=O)C1CCCN(S(C)(=O)=O)C1 (configuration not stated) -2%
OC(COc1ccc2c(c1)OCO2)CN1CCc2ccccc2C1 (configuration not stated) 1.3%
COCCNC(=O)C(c1ccc(C)o1)N(Cc1ccco1)C(=O)c1snc(C(N)=O)c1N (configuration not stated) 5.3%
CC1=CN2C(=NC(=O)CC2(C)C(=O)N(CC(=O)NC2CCCC2)c2ccccc2C)C=C1 (configuration not stated) -1.4%
CC(=O)OCCn1c(Br)nc2c1c(=O)[nH]c(=O)n2C 4.4%
Cc1nc2c(C(=O)N3CCCCC3)cnn2c(C)c1Cc1ccccc1F 2.6%
COC(=O)[C@H](Cc1ccccc1)NC(=O)N1CCC(C)CC1 -1.3%
CN1CCN(S(=O)(=O)c2ccc(N3CCN(S(=O)(=O)/C=C/c4ccccc4)CC3)nc2)CC1 -5.3%
Cn1cnnc1SCCC(=O)Nc1ccc(Cl)cc1 4.9%
CC1CCCCC1NC(=O)Cn1ncc2ccccc21 (configuration not stated) -0.3%
CCC(Sc1nc2n[nH]c(C)c2c(=N)n1-c1cccc(Cl)c1C)C(=O)N(CC)CC (configuration not stated) -7.7%
Cc1ccc(-c2noc(C3CCCN(C(=O)c4ccccc4)C3)n2)o1 (configuration not stated) 1.4%
CCc1ccc2nc(NC3=NCN(CCOC)CN3)nc(C)c2c1 0.7%
Cc1ccc(N2CN=C(c3ccccc3)NC2=S)cc1 -3.8%
CCOC(=O)c1ccc(NC(=O)CSc2nc(C)cc(=O)[nH]2)cc1 -2.1%
O=C(NC1CCCCCCC1)c1ccco1 -2.6%
Cc1c(/C=C/C(=O)c2cccs2)cnn1C 0.7%
CCOc1cccc(C(=O)Nc2ccc(N(CC)CC)cc2)c1 -1.7%
O=C1c2ccsc2SCCN1Cc1ccc(Cl)cc1 3.5%
Nc1ccccc1SCc1cn2cccnc2n1 -0.9%
CC(C)[C@H](NC(=O)OC(C)(C)C)c1nnc(SCc2cccc(F)c2)o1 6.2%
CC(C)(C)c1ccc(-c2nnc(SCCN3C(=O)c4ccccc4C3=O)o2)cc1 -4.1%
CCCn1nnc(NC(=O)c2ccccc2Br)n1 -4.1%
Cc1ccc2nc(NC(=O)c3cccs3)sc2c1 1.4%
Cc1ccccc1-n1c(=O)cc(N2CCN(C(=O)c3ccco3)CC2)[nH]c1=O -0.4%
COc1ccc2[nH]cc(C(=O)CN3CCN(C(=O)c4ccco4)CC3)c2c1 -1.6%
COc1ccc(C2C(C(=O)NC(C)C)c3ccccc3C(=O)N2C)cc1OC (configuration not stated) -8.3%
COc1ccc(C(=O)CN2C(=O)c3ccccc3C2=O)c(OC)c1C -1.2%
O=C(CC12CC3CC(CC(C3)C1)C2)NCO -2.2%
CCCCOCC(O)Cn1c(C)nc2ccccc21 (configuration not stated) -2.3%
CN=C1SC(CC(=O)Nc2cccc(Cl)c2Cl)C(=O)N1C (configuration not stated) 0%
COc1nc(OC)nc(N2CCCCCC2)n1 7.4%
c1cncc(-c2nc3cc(Cc4ccc5oc(-c6cccnc6)nc5c4)ccc3o2)c1 -0.1%
COCCCn1c(SCC(=O)Nc2ccc3c(c2)OCCO3)nnc1-c1ccoc1C -9.3%
Cn1cccc1Cc1nnc(SCC(=O)NCc2ccccc2)n1-c1ccc(F)cc1 1.3%
CC(C)CC(=O)Nc1ccc(-c2cn3ccsc3n2)cc1 3%
CCOC(=O)c1sc(=S)n(-c2ccccc2OC)c1N 4.2%
COc1ccc(N(CC(=O)Nc2cc(OC)ccc2OC)S(=O)(=O)c2c(C)nn(C)c2C)cc1 -0.1%
Oc1c(Cl)cc(Cl)c2c1NCCC2 1%
Oc1c(Cl)cc(Cl)cc1Sc1cc(Cl)cc(Cl)c1O 11.6%
NC(=O)CSc1nnc(Cc2ccc3c(c2)OCO3)n1C1CCCCC1 -4.2%
COc1cccc(Nc2c(F)c(F)c(F)c(F)c2C(=O)O)c1 3.7%
CC1(C)CC(=O)C2=C(C1)OC(N)=C(C#N)C21C(=O)N(Cc2ccccc2Cl)c2ccccc21 (configuration not stated) -38.5%
O=C(CSc1nc(-c2ccco2)cc(C(F)(F)F)n1)NC1CCCCCCC1 -4.2%
Cc1ccc2c(c1)N(Cc1ccc3c(c1)OCO3)C(=O)C(C)O2 (configuration not stated) -2.1%
O=C(Cn1cnc2c(nnn2Cc2ccccc2)c1=O)N1CCCc2ccccc21 2%
CC(=O)NCCc1ccc(S(=O)(=O)NC2OC(=O)c3ccccc32)cc1 (configuration not stated) -3.3%
CC1(C)Cc2c(c(N3CCOCC3)nc3sc4c(=O)[nH]cnc4c23)CS1 -5%
C=CCN1C(=O)C2C(C(=O)NCc3ccccc3)C3C=CC2(O3)C1C(=O)NC(C)(C)C (configuration not stated) -3.6%
O=C1CCCCCN1CSc1nc2ccccc2s1 5.1%
CCOC(=O)N1CCN(C(=O)CN(c2ccc3c(c2)OCO3)S(C)(=O)=O)CC1 0.1%
Oc1ccccc1-c1cc(-c2ccco2)[nH]n1 1.3%
CC(=O)Nc1ccc(S(=O)(=O)N(C)CC(=O)Nc2ccccc2N2CCOCC2)cc1 -0.5%
COc1ccc(-c2nc(CS(=O)CC(=O)NCc3cccnc3)c(C)o2)cc1 (configuration not stated) 1.8%
Cc1ccc(C)c(N(CC(=O)NC2CCCC2)C(=O)CCCC(=O)Nc2ccccn2)c1 4.6%
CN1CCc2c(sc3c2C(=O)NC(/C=C/c2ccco2)N3)C1 (configuration not stated) 5.2%
CCOc1c(Cl)cc(C(=O)NCCN2CCCCC2)cc1Cl -10.7%
Cc1ccccc1NC(=O)Cn1cccc1 -0.7%
Cc1ccc(-c2nn3c(-c4ccco4)nnc3c3ccccc23)cc1S(=O)(=O)NCC1CCCO1 (configuration not stated) 1%
CC1CC(C)CN(CCCNC(=O)C2CCN(S(=O)(=O)N3CCCCC3)CC2)C1 (configuration not stated) -3.8%
O=C(Nc1ccc(-c2nc3ccccc3[nH]2)cc1)c1ccco1 -7.1%
CC(C)N(C#N)c1nc(N2CCOCC2)nc(N2CCOCC2)n1 9.4%
CC1=C(C(=O)N(C)CCC#N)C2(CCCCC2)OC1=O -1.4%
O=C(NC(Cc1ccccc1)c1nc2ccccc2[nH]1)C1CC(=O)N(c2ccc3c(c2)OCCO3)C1 (configuration not stated) -10.1%
Cc1ccc(C(=O)Nc2cc(=O)n(C)c(=O)n2C)o1 5.3%
O=C(CCCn1c(=S)[nH]c2cc3c(cc2c1=O)OCO3)N1CCN(c2ccccn2)CC1 -4.4%
Cc1cnc(NC(=O)c2cc3c(C)nn(-c4ccccc4)c3s2)s1 -5.6%
CC1CCN(C(=O)c2cc(-c3ccccc3O)on2)CC1 -5%
CCOC(=O)C1CCCN(CCC(=O)Nc2ccc(C)cc2)C1 (configuration not stated) -2.2%
CCCCN(C(=O)CNC(=O)c1ccco1)C(C(=O)NC1CCCC1)c1ccc(OC)cc1 (configuration not stated) 2.3%
O=C(Nc1ccc(F)c(F)c1)c1cccnc1 -5.4%
Cc1cc(C(=O)CN2C(=O)NC(c3ccccc3)(c3ccccc3)C2=O)c(C)n1Cc1ccccc1 -22.9%
Cc1nnc(SCC(=O)Nc2ccc(S(=O)(=O)N3CCCCC3)cc2)s1 -3.1%
CN(C)S(=O)(=O)c1ccc(NC(=O)c2c(F)cccc2Cl)cc1 -2.2%
Cc1c(C(=O)OCC(=O)N2c3ccccc3CC2C)oc2ccccc12 (configuration not stated) -0.6%
O=C(NCCN1CCOCC1)Nc1ccc(Cl)cc1Cl -6.7%
